# Compounds with a hit are over-represented: about 32% of the library has one in this group of screens.
# CYP2C19 inh: inhibitors of human CYP2C19; P33261; CYP2C19 Supersomes, luciferin-H EGE luminescence, 30 min; inhibition, % at 5 µM; 96,000 compounds, 21% hits; AID 778;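 active = CYP2C19 inhibition above a set limit at 5 µM in the primary screen, cut at about 50% in these data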;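 note: plate controls were negative control wells for no effect and 2.5 mM tranylcypromine positive control for full effect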
# Target sequence (P33261 whole entry, looked up): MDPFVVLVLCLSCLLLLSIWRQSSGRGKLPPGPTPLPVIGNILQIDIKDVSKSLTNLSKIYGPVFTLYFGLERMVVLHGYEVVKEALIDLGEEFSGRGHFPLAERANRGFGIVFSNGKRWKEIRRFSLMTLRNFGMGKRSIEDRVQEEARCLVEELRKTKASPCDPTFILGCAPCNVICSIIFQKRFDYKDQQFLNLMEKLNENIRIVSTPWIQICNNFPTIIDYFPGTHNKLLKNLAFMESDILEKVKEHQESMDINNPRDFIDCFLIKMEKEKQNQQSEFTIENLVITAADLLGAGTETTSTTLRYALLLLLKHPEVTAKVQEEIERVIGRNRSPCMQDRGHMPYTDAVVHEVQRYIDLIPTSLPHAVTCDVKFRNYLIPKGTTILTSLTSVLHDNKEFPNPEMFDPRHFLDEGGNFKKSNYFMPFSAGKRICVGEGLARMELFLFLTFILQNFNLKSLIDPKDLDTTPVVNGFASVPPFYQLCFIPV
# CYP2C9 inhib: human CYP2C9 inhibition; P11712; CYP2C9 Supersomes, luciferin-H conversion, luminescence; inhibition, % at 5 µM; 96,000 compounds, 20% hits; AID 777;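 active = blocking of liver enzyme CYP2C9 beyond about 50% at 5 µM, limit read from the data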
# CYP2C9 act: activators of human CYP2C9. recombinant CYP2C9, luciferin-H conversion, luminescence; hits give high values; factor 1 = untreated enzyme, 0 = blocked. P11712. activation factor at 5 µM. 96,000 compounds, 1.4% hits. AID 1024;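 active = activation factor of 2 or more for CYP2C9 at a 5 µM dose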;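 note: 0 = sulfaphenazole-blocked wells and 1 = vehicle-only wells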
# PostGolgi ctrl: inhibits growth of the yeast control strain. efflux-deficient yeast background strain, growth absorbance A615, 16 h. 98,000 compounds, 5% hits. AID 738. inhibition, % at 10 µM
# CYP2C19 activ: increases human CYP2C19 enzyme activity | activation factor at 5 µM | recombinant CYP2C19, luciferin-H EGE luminescence; hits give high values; 0 = fully inhibited enzyme, 1 = untreated enzyme | 96,000 tested, under 10 active;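 active = activation factor of at least 2 at 5 µM in the primary screen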;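 note: 0 = wells with 2.5 mM tranylcypromine and 1 = vehicle-only wells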
# PostGolgi yeast: growth inhibition of a yeast mutant, post-Golgi transport screen; post-Golgi transport phenotypic cell assay; inhibition, % at 10 µM; 98,000 compounds, 0.9% hits;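 note: yeast cells grown in 1536-well plates; yeast grown about 18 h at 30C before absorbance read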
# * hit, by the source's call; nt = no result shown. Cut-off read from the data, not from the text of the source, unless noted: active = inhibition above about 30%; inactive = the rest.
SMILES,CYP2C19 inh,CYP2C9 inhib,CYP2C9 act,PostGolgi ctrl,CYP2C19 activ,PostGolgi yeast
CN=c1scc(C)n1/N=C/c1ccc2c(c1)OCO2,17.2,10.1,0.9,-5.0,0.8,-7.4
CCOC(=O)c1c(NC(=O)CSc2nc3ccccc3s2)sc(C)c1C,27.6,65.0*,0.3,20.7,0.7,-2.8
CSCCC(NC(=O)c1ccccc1)C(=O)OCC(=O)Nc1ccc(C)c(Cl)c1 (stereo unspecified),39.8,82.1*,0.2,31.3*,0.6,-2.1
O=C(CCc1nc(-c2ccccc2F)no1)Nc1ccc(Oc2ccccc2)cc1,8.0,22.5,0.8,34.5*,0.9,-8.5
CC(=O)c1cccc(NC(=O)C2CCN(S(=O)(=O)c3ccc(F)cc3)CC2)c1,53.2*,63.3*,0.4,-8.0,0.5,12.5
Fc1c(F)c(C(F)(F)F)c(F)c(F)c1N/N=C\c1cccs1,1.6,5.3,0.9,12.3,1,0.8
CC(=O)N1CCc2cc(S(=O)(=O)CCC(=O)O)ccc21,0.4,8.5,0.9,12.6,1,1.7
O=C(O)c1cc(-c2ccccc2Cl)n[nH]1,-8.9,-9.0,1.1,5.8,1.1,3.4
Cc1ccc(C(=O)Nc2nc3ccc(S(C)(=O)=O)cc3s2)s1,-9.2,0.7,1,4.0,1.1,0.7
CC(C)(C)OC(=O)N1CCC(C(N)=O)CC1,2.2,4.3,1,-3.2,1,4.0
Cc1cc(C)n(C(CC(=O)N2CCc3ccccc3C2)C(=O)O)n1 (stereo unspecified),-2.7,-0.8,1,-9.4,1,1.6
COc1cc(OC)c(N(C)C(=O)CCNC(=O)Cn2cnc3ccccc3c2=O)cc1Cl,28.6,35.1,0.6,-7.1,0.7,-1.2
O=S(=O)(Nc1ccc(N2CCOCC2)cc1)c1ccc(Cl)s1,100.3*,100.3*,0,5.0,0,-2.3
COC(=O)c1sc(NC(=O)c2cc(-c3ccccc3)nc3ccccc23)c(C#N)c1C,7.5,64.5*,0.4,-2.3,0.9,1.6
COC(=O)c1ccc(Oc2nc(C)cc(Oc3ccccc3)n2)cc1,nt,nt,nt,12.0,nt,0.3
CCCn1c(=NC(=O)c2ccc3c(c2)OCO3)c(C#N)cc2c(=O)n3cccc(C)c3nc21,21.0,3.4,1,nt,0.8,nt
CCSc1nc(-c2ccc(OC)cc2)cc(-c2ccccc2)c1C#N,31.4,65.5*,0.3,6.9,0.7,-7.5
CSc1ncccc1C(=O)OCn1nnc2ccccc2c1=O,-67.6,17.3,0.8,6.1,1.7,-6.0
CCC(NC(=O)N(Cc1ccccc1)Cc1ccc2c(c1)OCO2)(C(F)(F)F)C(F)(F)F,99.8*,93.7*,0.1,3.9,0,3.4
CCN(CCNC(=O)Cn1cc2c(n1)CCCC2)c1ccccc1,71.8*,68.8*,0.3,9.3,0.3,2.0
c1ccc(CCc2ccccc2-c2nc(-c3ccccn3)no2)cc1,9.5,19.1,0.8,4.5,0.9,2.9
COc1ccnc(N2CCN(c3ccccc3)CC2)c1C#N,100.3*,79.8*,0.2,2.2,0,3.4
CN(C)/C=C1\C(=O)N(c2ccc(Oc3ccccc3)cc2)CS1=O (stereo unspecified),4.1,6.7,0.9,0.4,1,-10.5
COc1ccc(OC)c(C2C(C#N)=C(N)Oc3c2c(C)nn3-c2cccc(Cl)c2)c1 (stereo unspecified),82.6*,98.5*,0,2.5,0.2,1.7
CCOC(=O)C(C)c1nn(C)c(=O)c2ccccc12 (stereo unspecified),67.0*,15.4,0.8,-5.2,0.3,5.7
CC(C)C(=O)Nc1ccccc1N1CCN(C(=O)c2ccccc2)CC1,67.5*,63.2*,0.4,10.5,0.3,2.7
